# Results reported in PubChem BioAssay (NCATS).
# Where “and” joins values, the source holds several entries; their conditions need not be identical. Identical values can stand only once. Results filed as inconclusive are left out. Calls of active or inactive are those of the source. Unless noted, the call rests on the fitted dose curve; in most records, active means well fitted curve in the direction sought with a large enough effect; inconclusive means small, poorly fitted or top-dose-only effect, or another doubt; inactive means no such curve, though single readings can be large; an effect the other way counts as inactive or inconclusive.
# Legend:
# [1] = Primary qHTS for inhibitors of nuclear receptor binding SET domain protein 2 (NSD2) in an isogenic RCH-ACV NSD2 p.E1099K mutant (9B) (AID 1645876); further: nearly all actives have a fitted effect of over 70% in size; on activity change, negative = viability loss: on the % scale 0 is the no-effect control and ±100 the full control effect
# [2] = Primary qHTS for inhibitors of nuclear receptor binding SET domain protein 2 (NSD2) in an RCH-ACV wild type WT cells (2C) (AID 1645877); further: nearly all actives have a fitted effect of over 70% in size; on activity change, negative = cell killing: on the % scale 0 is the no-effect control and ±100 the full control effect
# [3] = target: Catechol O-methyltransferase (Homo sapiens) (UniProt P21964); assay: Confirmatory Screen for Target Class Profiling of Small Molecule Inhibitors of Methyltransferases (AID 1745852; calls by dose curve; on activity change, negative = inhibition: on the % scale 0 is the no-effect control and ±100 the full control effect); details: MTase-Glo luminescence, SAH detection, recombinant enzyme; measured here: COMT max response; stronger effect = lower value
# [4] = target: Guanidinoacetate N-methyltransferase (Homo sapiens) (UniProt Q14353); assay: as above; details: activity change, negative = inhibition: at 57.3 µM (top of the series) unless noted
# [5] = target: Nicotinamide N-methyltransferase (Homo sapiens) (UniProt P40261); assay: as above; details: MTase-Glo luminescence, SAH detection, recombinant enzyme; measured here: NNMT max response; stronger effect = lower value
# Potency means the concentration at half of the fitted maximal effect.
# Sequence of Catechol O-methyltransferase (Homo sapiens) (P21964 whole entry, looked up): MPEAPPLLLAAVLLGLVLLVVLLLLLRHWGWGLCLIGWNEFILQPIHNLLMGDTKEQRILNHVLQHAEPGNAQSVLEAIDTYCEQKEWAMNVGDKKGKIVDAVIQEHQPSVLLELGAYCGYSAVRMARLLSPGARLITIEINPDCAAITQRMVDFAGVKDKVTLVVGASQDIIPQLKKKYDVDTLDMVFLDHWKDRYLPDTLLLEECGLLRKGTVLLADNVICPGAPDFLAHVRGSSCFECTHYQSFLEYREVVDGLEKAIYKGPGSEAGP
# Sequence of Nicotinamide N-methyltransferase (Homo sapiens) (P40261 whole entry, looked up): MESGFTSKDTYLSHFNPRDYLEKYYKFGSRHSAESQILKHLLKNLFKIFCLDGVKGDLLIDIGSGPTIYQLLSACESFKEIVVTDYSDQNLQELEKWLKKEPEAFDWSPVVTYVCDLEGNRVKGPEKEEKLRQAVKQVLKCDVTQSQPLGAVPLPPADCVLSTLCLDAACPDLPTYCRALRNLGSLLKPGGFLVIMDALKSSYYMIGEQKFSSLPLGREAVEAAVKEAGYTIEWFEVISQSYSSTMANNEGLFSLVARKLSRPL
structure (smiles),measurement,setting,value
C[C@@]12C[C@]3(O)O[C@H](O1)[C@]1(COC(=O)c4ccccc4)[C@H]3C[C@@]12O[C@@H]1O[C@H](COC(=O)c2ccccc2)[C@@H](O)[C@H](O)[C@H]1O,Potency,[1],inactive
same,Potency,[2],inactive
Cc1cc(C)c(S(=O)(=O)N(Cc2ccc(-c3cccc(S(C)(=O)=O)c3)cc2)Cc2ccc(C(F)(F)F)o2)c(C)c1,Potency,[1],inactive
same,Potency,[2],inactive
COc1cc2c(Nc3ccc(Cl)c(Cl)c3F)ncnc2cc1OCC1C[C@@H]2CN(C)C[C@@H]2C1 (stereo partly specified),Potency,[1],2.95 µM (active)
same,Potency,[2],2.63 µM (active) and 1.86 µM (active)
same,activity,[3],-81.3%
same,Potency,[4],24.1 µM (active)
same,activity,[5],-73.4%
C=C1[C@H]2[C@H](O[C@@H]3O[C@H](COC(=O)/C=C/c4cc(OC)c(O)c(OC)c4)[C@@H](O)[C@H](O)[C@H]3O)OC=C(C(=O)O)[C@H]2C[C@@H]1O,Potency,[1],inactive
same,Potency,[2],inactive
same,activity,[3],-50.9%
same,"activity change, negative = inhibition",[4],0% [at 19.1 µM]
same,activity,[5],0%
C=C[C@](C)(CC/C=C(\C)C(=O)O)O[C@@H]1OC[C@H](O)[C@H](O)[C@H]1O,Potency,[1],inactive
same,Potency,[2],inactive
same,activity,[3],-82.9%
same,"activity change, negative = inhibition",[4],-1.98%
same,activity,[5],-0.767%
CC1(C)O[C@@]2(C)CC[C@@H]1C[C@@H]2OC1OC(CO)C(O)C(O)C1O (stereo partly specified),Potency,[1],inactive
same,Potency,[2],inactive
same,activity,[3],-67.5%
same,"activity change, negative = inhibition",[4],2.82%
same,activity,[5],4.92%
CC1(C)CC[C@]2(C(=O)O[C@@H]3O[C@H](CO)[C@@H](O)[C@H](O)[C@H]3O)CC[C@]3(C)C(=CCC4[C@@]5(C)C[C@@H](O)[C@H](O)C(CO)(CO)C5CC[C@]43C)C2[C@@H]1O (stereo partly specified),Potency,[1],inactive
same,Potency,[2],inactive
same,activity,[3],-77.5%
same,"activity change, negative = inhibition",[4],0% [at 19.1 µM]
same,activity,[5],0%
NS(=O)(=O)OC[C@@H]1C[C@@H](n2ccc3c(N[C@H]4CCc5ccccc54)ncnc32)C[C@@H]1O,Potency,[1],325 nM (active) and 409 nM (active) and 525 nM (active)
same,Potency,[2],365 nM (active) and 515 nM (active) and 525 nM (active)
same,activity,[3],-6.43% and -2.13%
same,"activity change, negative = inhibition",[4],-2.34% and 2.95%
same,activity,[5],-12% and -2.45%
Cc1ccc2c(c1)C=Cc1cc(C)ccc1C2c1cn(Cc2ccc(C(=O)Nc3nn[nH]n3)o2)c(=O)[nH]c1=S,Potency,[1],inactive
same,Potency,[2],inactive
same,activity,[3],-11%
same,"activity change, negative = inhibition",[4],-0.0663%
same,activity,[5],-18.9%
C=C1C(O[C@@H]2O[C@H](CO)[C@@H](O)[C@H](O)[C@@H]2O)CC2C(C)(C)C(O)CCC2(C)C1CC/C(C)=C\CO (stereo partly specified),Potency,[1],inactive
same,Potency,[2],inactive
same,activity,[3],-63.2%
same,"activity change, negative = inhibition",[4],0% [at 29.8 µM]
same,activity,[5],3.48%
CC(=O)OC1C=C(C(=O)O)C2(CO)CCC(C)C(C)(CCc3ccoc3)C2C1 (stereo unspecified),Potency,[1],inactive
same,Potency,[2],inactive
CC(C)c1cc2c(c(O)c1O[C@@H]1O[C@H](CO)[C@@H](O)[C@H](O)[C@H]1O)CC1(O)CCC(O)C(C)(C)C1CC2 (stereo partly specified),Potency,[1],inactive
same,Potency,[2],inactive
CC(C)N(C[C@H]1O[C@@H](n2cnc3c(N)ncnc32)[C@H](O)[C@@H]1O)C1CC(CCc2nc3ccc(C(C)(C)C)cc3[nH]2)C1 (stereo partly specified),Potency,[1],inactive
same,Potency,[2],inactive
same,activity,[3],-14.6% and -12.5%
same,Potency,[4],30.4 µM (active)
same,"activity change, negative = inhibition",[4],-3.18%
same,activity,[5],-85.8% and -82.8%
C/C=C(\C)C(=O)O[C@H]1[C@@H](O[C@]2(COC(=O)CC(C)C)O[C@H](COC(=O)C(C)C)[C@@H](OC(C)=O)[C@@H]2O)O[C@H](COC(C)=O)[C@@H](O)[C@@H]1O,Potency,[1],inactive
same,Potency,[2],inactive
same,activity,[3],-75.6%
same,"activity change, negative = inhibition",[4],0% [at 19.1 µM]
same,activity,[5],2.56%
C[C@@H]1O[C@@H](O[C@H]2[C@H](OC(=O)C34CCC(C)(C)CC3C3=CCC5C6(C)CC(O)C(O[C@@H]7O[C@H](CO)[C@@H](O)[C@H](O)[C@H]7O)C(C)(C(=O)O)C6CCC5(C)C3(CO)CC4)O[C@H](C)[C@H](O)[C@@H]2O)[C@H](O)[C@H](O)[C@H]1O[C@@H]1OC[C@@H](O)[C@H](O)[C@H]1O (stereo partly specified),"activity change, negative = viability loss",[1],3.3% [at 9.23 µM] (inactive)
same,outcome,[2],inactive [at 9.23 µM]
same,activity,[3],-46%
same,"activity change, negative = inhibition",[4],-4.58% [at 19.1 µM]
same,activity,[5],-3.41%
C[C@@H]1O[C@@H](O[C@H]2[C@H](O[C@H]3CC[C@@]4(C)C(CC[C@]5(C)C4CC=C4C6CC(C)(C)CC[C@]6(C(=O)O[C@@H]6O[C@H](CO[C@@H]7O[C@H](CO)[C@@H](O[C@@H]8O[C@@H](C)[C@H](O)[C@@H](O)[C@H]8O)[C@H](O)[C@H]7O)[C@@H](O)[C@H](O)[C@H]6O)CC[C@]45C)[C@]3(C)CO)OC[C@H](O)[C@@H]2O)[C@H](O)[C@H](O)[C@H]1O (stereo partly specified),"activity change, negative = viability loss",[1],-5.7% [at 9.23 µM] (inactive)
same,"activity change, negative = cell killing",[2],-6.93% [at 9.23 µM] (inactive)
